The values below come from publication PMC7862700, “An all-to-all approach to the identification of sequence-specific readers for epigenetic DNA modifications on cytosine”.

Common to all, as to assay: DAPPL (digital affinity profiling via proximity ligation, sequencing); 10 mM Tris-HCl pH 7.5, 50 mM NaCl, 1 mM DTT, 4% glycerol, room temperature, 30 min; GST-TFs on glutathione beads, 16-mer random dsDNA library, 0.1% formaldehyde crosslink after washing; high values mean tight binding
What all share (conditions): protein: recombinant; tags: N-terminal GST; dsDNA, one strand shown

In one test the target is T1, SPIC (Homo sapiens, UniProt Q8N5J4 1-248).
T1 sequence: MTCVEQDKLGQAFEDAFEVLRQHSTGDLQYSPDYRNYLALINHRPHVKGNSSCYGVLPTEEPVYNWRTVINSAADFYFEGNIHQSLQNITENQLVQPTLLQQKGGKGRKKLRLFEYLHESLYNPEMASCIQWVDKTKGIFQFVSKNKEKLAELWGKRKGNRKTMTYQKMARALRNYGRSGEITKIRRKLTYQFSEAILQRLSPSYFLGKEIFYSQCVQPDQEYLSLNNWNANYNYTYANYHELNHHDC
The procedure, abridged: (§1)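 Binding signal is given per hexamer as its read frequency for a factor divided by its frequency in the tag-only sample. GST-fused human transcription factors were expressed in yeast, captured on glutathione beads, barcoded with DNA and pooled with that sample, then incubated with 200 nmole of a 16-mer random double-stranded DNA library in Tris/NaCl/DTT/glycerol buffer for 30 min at room temperature. The pools were then washed, crosslinked, proximity-ligated, amplified by PCR and sequenced on an Illumina NextSeq500.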

In another test the target is T2, ETV3L (Homo sapiens, UniProt Q6ZN32 1-361).
T2 sequence: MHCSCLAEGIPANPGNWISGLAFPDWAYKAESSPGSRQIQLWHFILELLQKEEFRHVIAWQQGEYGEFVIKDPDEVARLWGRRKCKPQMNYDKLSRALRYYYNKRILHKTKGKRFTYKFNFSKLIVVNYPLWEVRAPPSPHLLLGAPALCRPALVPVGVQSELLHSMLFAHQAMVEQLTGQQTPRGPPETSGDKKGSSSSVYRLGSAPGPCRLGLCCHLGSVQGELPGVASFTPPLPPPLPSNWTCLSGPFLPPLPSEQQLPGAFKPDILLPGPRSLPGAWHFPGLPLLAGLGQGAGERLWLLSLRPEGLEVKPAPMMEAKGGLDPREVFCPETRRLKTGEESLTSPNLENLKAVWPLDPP
In outline:
as §1

The next test has as its target T3, ERG (Homo sapiens, UniProt P11308 1-479).
T3 sequence: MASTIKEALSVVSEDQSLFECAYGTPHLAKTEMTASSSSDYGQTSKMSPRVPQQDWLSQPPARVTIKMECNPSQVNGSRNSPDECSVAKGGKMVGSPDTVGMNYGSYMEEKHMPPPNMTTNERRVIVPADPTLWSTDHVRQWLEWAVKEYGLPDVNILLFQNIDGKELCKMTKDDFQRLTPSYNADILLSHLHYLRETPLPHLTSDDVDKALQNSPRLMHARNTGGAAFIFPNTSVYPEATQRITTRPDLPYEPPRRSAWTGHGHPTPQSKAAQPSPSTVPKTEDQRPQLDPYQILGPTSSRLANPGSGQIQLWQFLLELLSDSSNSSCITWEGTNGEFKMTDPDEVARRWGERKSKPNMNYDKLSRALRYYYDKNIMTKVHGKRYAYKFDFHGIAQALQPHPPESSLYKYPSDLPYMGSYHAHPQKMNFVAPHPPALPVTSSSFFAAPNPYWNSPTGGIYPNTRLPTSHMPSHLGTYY
In outline: as §1

For a further test, the target named is T4, EHF (Homo sapiens, UniProt Q9NZC4 1-300).
T4 sequence: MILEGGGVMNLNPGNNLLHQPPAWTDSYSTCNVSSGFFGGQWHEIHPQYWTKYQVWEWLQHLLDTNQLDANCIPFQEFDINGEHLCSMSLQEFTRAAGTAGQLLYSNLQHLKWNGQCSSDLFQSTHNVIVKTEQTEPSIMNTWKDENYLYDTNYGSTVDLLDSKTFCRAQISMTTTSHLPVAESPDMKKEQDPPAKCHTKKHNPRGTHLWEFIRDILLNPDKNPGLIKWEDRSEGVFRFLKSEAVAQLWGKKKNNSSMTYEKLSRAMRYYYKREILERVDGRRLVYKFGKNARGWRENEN
In outline: as §1

For a further test, the target named is T5, ELK4 (Homo sapiens, UniProt P28324-2 1-405).
T5 sequence: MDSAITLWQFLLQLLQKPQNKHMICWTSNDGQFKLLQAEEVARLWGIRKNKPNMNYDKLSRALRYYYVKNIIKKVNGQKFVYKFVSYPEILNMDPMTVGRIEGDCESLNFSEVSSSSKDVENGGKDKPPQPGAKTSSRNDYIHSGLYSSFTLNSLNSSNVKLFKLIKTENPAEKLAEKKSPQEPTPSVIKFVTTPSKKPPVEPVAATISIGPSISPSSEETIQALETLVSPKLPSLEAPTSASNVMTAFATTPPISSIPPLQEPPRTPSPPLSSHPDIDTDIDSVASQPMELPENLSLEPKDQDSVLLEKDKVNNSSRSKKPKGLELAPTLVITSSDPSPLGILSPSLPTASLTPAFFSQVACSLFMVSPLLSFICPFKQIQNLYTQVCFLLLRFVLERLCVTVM
The procedure, abridged:
as §1

For a further test, the target named is T6, ETV2 (Homo sapiens, UniProt O00321 1-342).
T6 sequence: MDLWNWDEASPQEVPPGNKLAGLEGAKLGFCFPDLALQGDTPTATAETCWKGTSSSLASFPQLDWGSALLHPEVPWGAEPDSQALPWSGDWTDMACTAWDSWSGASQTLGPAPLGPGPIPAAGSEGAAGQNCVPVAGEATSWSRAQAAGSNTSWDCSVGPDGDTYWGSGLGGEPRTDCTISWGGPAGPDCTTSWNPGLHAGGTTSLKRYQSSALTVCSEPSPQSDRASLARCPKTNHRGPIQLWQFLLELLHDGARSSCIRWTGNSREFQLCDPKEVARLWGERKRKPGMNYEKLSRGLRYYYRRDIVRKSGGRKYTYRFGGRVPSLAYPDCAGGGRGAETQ
The procedure, abridged:
as §1

For the next test, the target named is T7, ELF3 (Homo sapiens, UniProt P78545 1-371).
T7 sequence: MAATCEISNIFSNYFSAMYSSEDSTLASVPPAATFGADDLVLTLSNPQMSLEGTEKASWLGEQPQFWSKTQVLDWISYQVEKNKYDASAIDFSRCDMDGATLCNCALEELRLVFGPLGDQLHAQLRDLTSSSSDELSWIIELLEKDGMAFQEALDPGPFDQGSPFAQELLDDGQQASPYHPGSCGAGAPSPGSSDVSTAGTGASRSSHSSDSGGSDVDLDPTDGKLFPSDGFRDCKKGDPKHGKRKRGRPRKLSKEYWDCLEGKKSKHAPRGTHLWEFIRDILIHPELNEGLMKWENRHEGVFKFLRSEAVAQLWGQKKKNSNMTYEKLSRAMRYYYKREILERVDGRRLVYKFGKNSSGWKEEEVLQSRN
The procedure, abridged:
as §1

The next test concerns the target ETV1 (Homo sapiens, UniProt P50549 1-477). In outline:
as §1

The target of a further test is T8, SPDEF (Homo sapiens, UniProt O95238 1-335).
T8 sequence: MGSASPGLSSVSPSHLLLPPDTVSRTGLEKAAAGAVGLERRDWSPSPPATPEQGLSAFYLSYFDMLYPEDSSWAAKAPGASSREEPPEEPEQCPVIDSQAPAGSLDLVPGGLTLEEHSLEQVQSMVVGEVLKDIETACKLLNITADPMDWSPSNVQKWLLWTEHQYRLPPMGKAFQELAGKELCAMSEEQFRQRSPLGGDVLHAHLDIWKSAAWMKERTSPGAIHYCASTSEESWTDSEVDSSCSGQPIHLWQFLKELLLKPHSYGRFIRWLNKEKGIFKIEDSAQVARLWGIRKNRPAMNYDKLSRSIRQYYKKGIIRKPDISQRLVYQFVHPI
In outline: as §1

For a further test, the target named is T9, ETV3 (Homo sapiens, UniProt P41162-2 1-143).
T9 sequence: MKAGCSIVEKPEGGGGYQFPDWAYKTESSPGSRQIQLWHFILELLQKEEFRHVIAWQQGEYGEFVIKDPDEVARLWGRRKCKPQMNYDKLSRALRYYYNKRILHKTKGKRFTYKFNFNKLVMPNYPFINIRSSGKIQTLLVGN
The procedure, abridged:
as §1

In a further test the target is T10, ERF (Homo sapiens, UniProt P50548 1-548).
T10 sequence: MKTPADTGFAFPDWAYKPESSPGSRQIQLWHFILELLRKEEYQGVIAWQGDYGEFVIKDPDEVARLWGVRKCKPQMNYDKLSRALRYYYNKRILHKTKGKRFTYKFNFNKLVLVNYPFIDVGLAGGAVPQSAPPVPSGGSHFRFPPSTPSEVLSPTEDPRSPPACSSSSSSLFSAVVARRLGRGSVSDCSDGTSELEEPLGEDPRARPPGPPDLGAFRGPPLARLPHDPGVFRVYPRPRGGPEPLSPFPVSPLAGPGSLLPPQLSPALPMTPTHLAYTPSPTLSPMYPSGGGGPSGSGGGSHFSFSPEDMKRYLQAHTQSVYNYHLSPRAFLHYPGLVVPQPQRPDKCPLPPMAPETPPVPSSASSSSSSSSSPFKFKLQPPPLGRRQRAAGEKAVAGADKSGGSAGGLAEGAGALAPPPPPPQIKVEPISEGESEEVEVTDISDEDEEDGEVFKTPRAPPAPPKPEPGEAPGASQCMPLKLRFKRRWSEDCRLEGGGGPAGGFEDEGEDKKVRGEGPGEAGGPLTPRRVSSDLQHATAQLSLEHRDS
In outline: as §1

The target in a further test is T11, ETV7 (Homo sapiens, UniProt Q9Y603 1-341).
T11 sequence: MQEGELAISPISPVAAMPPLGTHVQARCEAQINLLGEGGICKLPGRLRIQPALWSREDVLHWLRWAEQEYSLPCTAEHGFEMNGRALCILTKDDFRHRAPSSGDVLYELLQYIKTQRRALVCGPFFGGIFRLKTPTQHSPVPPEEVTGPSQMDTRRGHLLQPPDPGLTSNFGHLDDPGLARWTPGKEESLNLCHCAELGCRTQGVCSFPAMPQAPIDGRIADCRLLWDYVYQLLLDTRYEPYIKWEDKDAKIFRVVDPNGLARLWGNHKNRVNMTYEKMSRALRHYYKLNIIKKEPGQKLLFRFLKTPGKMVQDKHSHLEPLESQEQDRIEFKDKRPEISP
The procedure, abridged:
as §1

Chain of ETV1 (P50549 whole entry): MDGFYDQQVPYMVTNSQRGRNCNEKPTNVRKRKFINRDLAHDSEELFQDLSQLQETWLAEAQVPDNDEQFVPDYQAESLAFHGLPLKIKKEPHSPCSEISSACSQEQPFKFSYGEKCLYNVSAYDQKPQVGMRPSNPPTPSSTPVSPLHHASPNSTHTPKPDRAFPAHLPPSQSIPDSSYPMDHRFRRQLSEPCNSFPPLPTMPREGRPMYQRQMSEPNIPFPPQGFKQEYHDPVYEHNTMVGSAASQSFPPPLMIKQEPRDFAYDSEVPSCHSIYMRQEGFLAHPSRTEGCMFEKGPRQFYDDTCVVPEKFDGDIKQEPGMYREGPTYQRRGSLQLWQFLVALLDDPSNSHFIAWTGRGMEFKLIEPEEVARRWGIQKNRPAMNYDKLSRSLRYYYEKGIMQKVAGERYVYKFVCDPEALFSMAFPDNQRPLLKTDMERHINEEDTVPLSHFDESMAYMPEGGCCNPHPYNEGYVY

Take GCCATC: the binding signal with SPIC is 1.17 fold enrichment (6-mer frequency, TF over GST control); in the test with ETV3L it was 1.03 fold enrichment (6-mer frequency, TF over GST control).
For AGGTCC, the binding signal was 1.02 fold enrichment (6-mer frequency, TF over GST control) in the test with ERG; 1.05 fold enrichment (6-mer frequency, TF over GST control) in the test with EHF; 1.2 fold enrichment (6-mer frequency, TF over GST control) in the test with SPIC; 1.02 fold enrichment (6-mer frequency, TF over GST control) with ELK4; 1.08 fold enrichment (6-mer frequency, TF over GST control) with ETV2; 1.07 fold enrichment (6-mer frequency, TF over GST control) with ELF3. The binding signal with ETV1 was 1.05 fold enrichment (6-mer frequency, TF over GST control); in the test with ETV3L, 1.03 fold enrichment (6-mer frequency, TF over GST control); with SPDEF, 1.24 fold enrichment (6-mer frequency, TF over GST control); with ETV3, 1.03 fold enrichment (6-mer frequency, TF over GST control).
As for CGCAAT, the binding signal with SPIC was 1.01 fold enrichment (6-mer frequency, TF over GST control); with ETV2 it was 1.04 fold enrichment (6-mer frequency, TF over GST control); with ETV3, 1.01 fold enrichment (6-mer frequency, TF over GST control).
Turning to CGACAG, the binding signal was 1.01 fold enrichment (6-mer frequency, TF over GST control) with SPIC; 1.03 fold enrichment (6-mer frequency, TF over GST control) with ELK4; 1.07 fold enrichment (6-mer frequency, TF over GST control) with ETV2; 1.07 fold enrichment (6-mer frequency, TF over GST control) with ERF; 1.01 fold enrichment (6-mer frequency, TF over GST control) in the test with SPDEF; 1.08 fold enrichment (6-mer frequency, TF over GST control) in the test with ETV7.
